# Measurements published in PubChem BioAssay.
# Values without a mark were called inactive.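 How the source made its calls: active means viability increase at or above a cutoff of the median across tested compounds plus 3 SD (cut at about 8.5% in these data, passing the limit was not always enough); inconclusive means some gains above the cutoff, reason not given; inactive means the rest.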
# Assay: doxorubicin toxicity protection in MRP-1 cells – H69AR cells, CellTiter-Glo, duplicate, MRP-1 activator project, pilot screen (AID 807);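 further: compound pretreatment 18-22 h then 72 h combined with doxorubicin; 0% = doxorubicin alone and 100% = vehicle without doxorubicin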
# Details: H69AR viability with doxorubicin, CellTiter-Glo luminescence; at 10 µM; active compounds read high
row,SMILES,viability increase [%]
1,COCCOC(=O)C1=C(C)NC2=C(C(=O)CCC2)C1c1ccc(N(C)C)cc1 (stereo not given),-1.53
2,COc1ccc(C2C(C(N)=O)=C(C)Nc3nc(-c4ccccc4Cl)nn32)c(OC)c1 (stereo not given),-0.07
3,CC(=O)N1CCc2cc(C(=O)CN3CCC(C)CC3)ccc21,-2.46
4,COc1cccc(OCC(=O)N(Cc2nc(-c3ccc(Cl)cc3)no2)C(C)C)c1,2.88
5,CCn1c(-c2cc(OC)ccc2OC)csc1=Nc1c(C)n(C)n(-c2ccccc2)c1=O,0.28
6,NC(=O)SCC(=O)Nc1ccc(Cl)c(Cl)c1,-7.83
7,O=C(NCC1CCCO1)C1CC(=O)N(c2ccc(F)c(Cl)c2)C1 (stereo not given),-1.68
8,COc1cc(CO)cc(Br)c1OCC(=O)O,-1.45
9,Cn1c(CNC(=O)C(C)(C)C)nc2ccccc21,-3.97
10,CCN(CC)c1cccc(OC2=NS(=O)(=O)c3ccccc32)c1,-1.25
11,CC(CNC(=O)C1CCCCC1)NC(=O)C1CCCCC1 (stereo not given),0.64
12,COc1ccc(-c2nc(CSCC(=O)N3CCN(C4CCCCC4)CC3)c(C)o2)cc1OC,-1.54
13,Cc1ccc(NS(=O)(=O)c2ccc3c(c2)oc(=O)n3C)cc1F,0.32
14,Cc1c(C(=O)NCC2CCCO2)oc2ccc(S(=O)(=O)N3CCCCC3)cc12 (stereo not given),-0.95
15,COc1cccc(N2CCN(C(=O)CN(C)S(=O)(=O)c3ccc4c(c3)CCC(=O)N4)CC2)c1,-2.87
